# Results filed as inconclusive are left out. Where a call stands in place of a potency, no number is given. Unmarked numbers belong to inactive results. Active and inactive are the calls of the source. Calls follow the shape of the full dose curve.
# Experiment: Cytotoxicity counterscreen for inhibitors of SARS-CoV-2 cell entry (AID 1645845); also: nearly all actives have a fitted effect of over 50% in size
# Conditions: cell viability (SARS-CoV-2 entry assay cells); series mostly up to 57.1 µM
# Source text: Assay Provider: Wei Zheng, Ph.D.
# National Center for Advancing Translational Sciences, National Institute of Health, Rockville, MD.
# SARS-CoV-2 spike protein, within the viral envelope, mediates viral attachment and infection of host cells. The SARS-CoV-2 spike protein specifically binds to the host receptor ACE2 (Angiotensin-converting enzyme 2). This interaction promotes endocytosis of the viral particle, additional events lead to viral-host cell membrane fusion and release of the viral contents, allowing viral replication.
# While SARS-CoV-2 requires BSL-3 facilities for live virus work, pseudo-typed partices (PP) that incorporate SARS-CoV-2 spike proteins without replication elements could facilitate studies on viral entry mechanisms in a BSL-2 setting. This PP cell entry assay could also enable screening of small molecule compound libraries in BSL-2 setting to identify inhibitors of SARS-CoV-2 cell entry. To eliminate false positive compounds, ATP content cytotoxicity assay was screened in the same cell line.
# SEQUENCE No. (e.g., 1, 2, 3, etc.); […] (e.g., Cells, Incubation, Reagent, etc.); VALUE and DESCRIPTION.
# 1. Cells. Seed 1500 HEK293-ACE2 cells (Expi293F with stable expression of human ACE2) in 2 uL/well media (DMEM, 10% FBS, 1x L-glutamine, 1x Pen/Strep, 1 ug/ml puromycin) in white 1536-well assay plates (Greiner #782073).
# 2. Incubation. Incubate at 37 C with 5% CO2 overnight (~16 h).
# 3. Compounds. Dispense 23 nL/well compounds in DMSO via pin transfer.
# 4. Incubation. Incubate for 1 h at 37C 5% CO2.
# 5. Reagent. Dispense 2 uL/well of media (DMEM, 10% FBS, 1x L-glutamine, 1x Pen/Strep, 1 ug/ml puromycin).
# 6. Incubation. Incubate at for 48h at 37C 5% CO2
# 7. Reagent. Dispense 4 uL/well of ATPLite 1step luminescence assay reagent (PerkinElmer #6016739).
# 8. Incubation. Incubate for 15 min at room temperature.
# 9. Detection. Read luminescence signal (Viewlux plate reader, PerkinElmer). Data was normalized with wells containing cells as 100%, and wells without cells (media only control) as 0%.
# Potency is read from the fitted curve at half-maximal effect.
Structure (SMILES),Potency,"activity change, negative = cytotoxicity",outcome
CC1=C(C(=O)Nc2cc3cn[nH]c3cc2F)C(c2ccc(Cl)cc2F)N=C(c2ccnc(Cl)c2)N1 (stereo not given),inactive,,
O=C(Nc1cn[nH]c1-c1nc2ccc(CN3CCOCC3)cc2[nH]1)NC1CC1,15.8 µM (active),,
COc1ccc(CC2c3cc(OC)c(OC)cc3CC[N+]2(C)CCC(=O)OCCCCCOC(=O)CC[N+]2(C)CCc3cc(OC)c(OC)cc3C2Cc2ccc(OC)c(OC)c2)cc1OC (stereo not given),inactive,,
C[C@H]1COc2c(N3CCN(C)CC3)c(F)cc3c(=O)c(C(=O)O)cn1c23,inactive,,
CCOC(=O)c1c(CSc2ccccc2)n(C)c2cc(Br)c(O)c(CN(C)C)c12,inactive,,
Cc1nc2c([nH]1)CCN(C(=O)c1ccc(NC(=O)c3ccccc3-c3ccccc3)cc1)c1ccccc1-2,inactive,,
COC(=O)N1CCN(Cc2cccc(NC(=O)Nc3ccc(C)nc3)c2F)CC1,inactive,,
Cc1ccc(C(C)(O)c2nc3ccccc3s2)c(C)c1 (stereo not given),inactive,,
N[C@H](CO)C(=O)O,inactive,,
O=C1NC(=O)/C(=C/c2ccc3nccnc3c2)S1,inactive,,
CCc1nc(-c2cccc(C)c2)c(-c2ccnc(NC(=O)c3ccccc3)c2)s1,inactive,,
Cc1cc2nc3c(=O)[nH]c(=O)nc-3n(CC(O)C(O)C(O)CO)c2cc1C (stereo not given),inactive,,
Cc1ccc(CN2CCNCC2)cc1NC(=O)CNc1ccc(F)c(F)c1,inactive,,
COc1cc(C)c(C=CC(C)=CC=CC(C)=CC(=O)O)c(C)c1C,inactive,,
CCNC(=O)[C@H]1O[C@@H](n2cnc3c(N)nc(NCCc4ccc(CCC(=O)O)cc4)nc32)[C@H](O)[C@@H]1O,inactive,,
O=c1c(O)c(-c2ccc(O)cc2O)oc2cc(O)cc(O)c12,inactive,,
C[C@]12CC[C@@H]3c4ccc(OC(=O)c5ccccc5)cc4CC[C@H]3[C@@H]1CC[C@@H]2O,inactive,,
Nc1ncnc2c1ncn2[C@@H]1O[C@H](COP(=O)(O)OP(=O)(O)OP(=O)(O)O)[C@@H](O)[C@H]1O,,-13.7% [at 0.702 µM],
Cc1ccc(/C=N/NC(=O)c2ccccc2Oc2ccccc2)o1,inactive,,
CN[C@@H](C)[C@H]1[C@H](O)C[C@@]2(C)[C@@H]3CC[C@H]4C(C)(C)[C@@H](NC)CC[C@@]45C[C@@]35CC[C@]12C,,,inactive [at 11.3 µM]

Structure (SMILES),Potency,"activity change, negative = cytotoxicity",outcome
Clc1cc(Cl)cc(CNc2ncncc2-c2ccc3c(c2)OCO3)c1,inactive,,
O=C(O)c1cc(O)c2c(c1)C(=O)c1cccc(O)c1C2=O,inactive,,
O=C(c1ccc(C(=O)N2CCC(N3CCCC3)CC2)c(Nc2ccccc2)c1)N1CCC(N2CCCC2)CC1,inactive,,
C[C@@H]1CN(Cc2ccc(F)cc2)[C@@H](C)CN1C(=O)c1cc2c(C(=O)C(=O)N(C)C)cn(C)c2cc1Cl,inactive,,
COc1ccc2c(OCc3nnc4ccc(-c5ccccc5)nn34)ccnc2c1,inactive,,
COc1cccc(Nc2c(C(N)=O)cnc3c(C)cc(S(=O)(=O)c4cccc(C(=O)N(C)C)c4)cc23)c1,inactive,,
CN1CCc2c(n(Cc3ccc(C(=O)NO)cc3)c3ccccc23)C1,31.6 µM (active),,
O=C(c1cncc(Br)c1)N1CCC(N2CCCC2)CC1,inactive,,
CCCc1nc(C(C)(C)O)c(C(=O)O)n1Cc1ccc(-c2ccccc2-c2nn[nH]n2)cc1,inactive,,
Cc1ccccc1O,inactive,,
CC(C)C(C)C=CC(C)C1CCC2C3=CC=C4CC(O)CCC4(C)C3CCC21C (stereo not given),inactive,,
CN1CCC2=C(C1)c1ccccc1Cc1ccccc12,inactive,,
NC[C@H]1O[C@H](O[C@@H]2[C@@H](O)[C@@H](O[C@H]3O[C@H](CO)[C@@H](O)[C@H](N)[C@@H]3O)[C@H](N)C[C@@H]2N)[C@H](O)[C@@H](O)[C@H]1O,inactive,,
CC(C)N(C[C@H]1O[C@@H](n2cnc3c(N)ncnc32)[C@H](O)[C@@H]1O)C1CC(CCc2nc3ccc(C(C)(C)C)cc3[nH]2)C1 (stereo not given in full),inactive,,
COc1c(N2C[C@@H]3CCCN[C@H]3C2)c(F)cc2c(=O)c(C(=O)O)cn(C3CC3)c12,inactive,,
C[C@@H]1C(=O)O[C@H]2CC34[C@H]5C[C@@H](C(C)(C)C)C36[C@H](OC(=O)[C@@H]6O)O[C@@]4(C(=O)O5)[C@]21O (stereo not given in full),inactive,,
Cc1cn([C@@H]2C[C@@H](O)[C@H](CO)O2)c(=O)[nH]c1=O,inactive,,
Cc1cc(O)c2c(c1)O[C@@]1(C)CC[C@H]3C(C)(C)CCCC34CO[C@@H]2[C@H]41 (stereo not given in full),inactive,,
C[C@H]1CCC/C=C/C2C[C@H](O)C[C@H]2[C@H](O)/C=C/C(=O)O1 (stereo not given in full),inactive,,
C[C@]12CC[C@H]3[C@@H](CCC4=CC(=O)CC[C@@]43C)[C@@H]1CC[C@@H]2OC(=O)CCc1ccccc1,inactive,,
